Screens from PubChem.
AMA1 RON2 block: AMA1-RON2 (P. falciparum) interaction inhibition; Potency, µM (titrated, usually from 58.2 µM), inactives show at the top dose activity change, negative = inhibition, usual class: inhibitors; AlphaScreen AMA1-biotinylated RON2 peptide binding; AID 720542; actives 0.2% (n = 360,000);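 also: 0% = vehicle wells and -100% = peptide control; nearly all actives have a fitted effect of over 45% in size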
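AMA1 (3D7) with his tag at 25 nM final met compounds first, then biotinylated RON2 peptide at 25 nM; detection used donor plus acceptor beads, 10 µg/mL apiece, read by AlphaScreen after 30 min at room temperature.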
Pf growth 96h: P. falciparum growth inhibition at 96 hour, primary screen for plastid delayed-death inhibitors; actives 6.9% (n = 320,000); AID 504834; P. falciparum luciferase reporter growth, 96 h; Potency, µM (series often up to 28.7 µM), for the others: at the top dose activity change, negative = inhibition, most hits filed as inhibitors; also: % is scaled to controls: 0 for no effect and ±100 for the full control effect
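Compounds incubated with erythrocytes infected by luciferase-expressing P. falciparum (2% hematocrit, 0.05% parasitemia final) for 96 hours, 37 C in 5% CO2. Growth inhibition scored as decreased luciferase luminescence.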
Pf growth 48h: inhibits P. falciparum growth in the first generation, 48 h. P. falciparum luciferase growth in erythrocytes, 48 h. Potency, µM (doses to about 28.7 µM), inactives show at the top dose activity change, negative = inhibition, usual class: inhibitors. actives 5.9% (n = 310,000). AID 504832; also: % is scaled to controls: 0 for no effect and ±100 for the full control effect
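Read-out is firefly luciferase luminescence from an integrated reporter in P. falciparum, so falling signal marks reduced parasite growth. Infected erythrocytes were at 2% hematocrit and 0.1% parasitemia (final) in Albumax-supplemented RPMI 1640.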
SARS PLpro yeast: SARS-CoV PLP inhibition in yeast; S. cerevisiae expressing SARS-CoV PLpro, growth rescue; actives 0.19% (n = 330,000); Potency, µM (top dose mostly 32.9 µM), inactives show at the highest dose activity, positive = growth rescue, usual class: activators; calls by dose curve; also: 0% is about no effect; nearly all actives have a fitted effect of over 55% in size
An asterisk follows results filed as active; ! = a repeat was not active; [ ] = dose if it differs, or a comment. The list is not random: actives were taken first. Their share in the collection is about 9.4%. Unless noted, calls follow the shape of the dose curve; as a rule, active = well fitted curve in the direction sought with a large enough effect; inconclusive = small, poorly fitted or top-dose-only effect, or another doubt; inactive = no such curve, though single readings can be large; an effect the other way counts as inactive or inconclusive. Potency is read from the fitted curve at half-maximal effect.

Screening O=C1N[C@@H](Cc2ccccc2)COC(=O)[C@H](Cc2ccc(F)cc2)C/C=C\C[C@@H]1CC(=O)N(CCO)Cc1ccccc1 returned AMA1 RON2 block -1.0% and SARS PLpro yeast -9.9%.
`Cc1ccc(S(=O)(=O)N2CCCCC2)cc1C(=O)OC(C)C(=O)NC1CCCCC1C` (stereo not given) gave AMA1 RON2 block -7.4%, Pf growth 96h 13.1µM*, Pf growth 48h inconclusive and SARS PLpro yeast 2.3%.
Screening CCC1(C2=NCCN2)Cc2ccccc2O1 (stereo not given) returned AMA1 RON2 block -1.4%, Pf growth 96h 7.57µM*! and Pf growth 48h 5.2%.
Screening CC(C)(C)C(=O)Nc1ccc(-c2cn3ccsc3n2)cc1 returned AMA1 RON2 block -16.0%, Pf growth 96h 30.0%, Pf growth 48h 43.8% and SARS PLpro yeast -4.2%.
CCN(CC)CCN1C(=O)c2oc3ccccc3c(=O)c2C1c1ccc(C)cc1 (stereo not given) was read as AMA1 RON2 block -2.4%, Pf growth 96h 2.62µM*, Pf growth 48h 3.29µM* and SARS PLpro yeast -3.9%.
Cc1cc([N+](=O)[O-])ccc1NC(=O)C(C)[n+]1ccccc1 (stereo not given) was read as AMA1 RON2 block 8.3%, Pf growth 96h 12.3%, Pf growth 48h -18.6% and SARS PLpro yeast 0.4%.
For O=C(Nc1ccc([N+](=O)[O-])cn1)c1cc(-c2cccc(Br)c2)nc2ccccc12 the results were AMA1 RON2 block -23.5%, Pf growth 96h -1.6%, Pf growth 48h 3.7µM* and SARS PLpro yeast 2.0%.
Cc1ccc(S(=O)(=O)N2CCN(S(C)(=O)=O)C2)cc1 was read as AMA1 RON2 block 18.8%, Pf growth 96h 13.1µM*, Pf growth 48h 7.2% and SARS PLpro yeast 2.7%.
Screening CSc1ccc(CSCC(=O)N2CCN(S(=O)(=O)c3ccc(C)cc3C)CC2)cc1 returned AMA1 RON2 block -6.7%, Pf growth 96h -59.1%, Pf growth 48h 11.7µM* and SARS PLpro yeast 9.5%.
Screening O=C1c2ccccc2C(=O)N1CC1c2ccccc2CCN1C(=O)C1CCCCC1 (stereo not given) returned AMA1 RON2 block -2.1%, Pf growth 96h 11.7µM* and SARS PLpro yeast 4.0%.
For CCN(CC)CCN(Cc1cc2cc(C)ccc2[nH]c1=O)C(=S)NCc1ccco1 the results were AMA1 RON2 block 0.6%, Pf growth 96h inconclusive, Pf growth 48h 6.57µM* and SARS PLpro yeast 23.8%.
COc1ccc(CCNC(=O)c2cc3c(=O)n4cccc(C)c4nc3n(CC3CCCO3)c2=N)cc1 (stereo not given) was read as AMA1 RON2 block 1.0%, Pf growth 96h inconclusive, Pf growth 48h 1.47µM* and SARS PLpro yeast -6.1%.
For C/C(=N\NC(=O)c1cc(C)nc2ccccc12)c1ccc([N+](=O)[O-])cc1 the results were AMA1 RON2 block -7.1%, Pf growth 96h -26.4%, Pf growth 48h inconclusive and SARS PLpro yeast -3.0%.
`CC1(C)Cc2c(c(N3CCOCC3)nc3sc(-c4ccc(C(=O)O)o4)c(N)c23)CO1` gave AMA1 RON2 block -5.5%, Pf growth 96h 99.8%, Pf growth 48h 11.7µM* and SARS PLpro yeast -6.3%.
Screening N#CCc1nc2c3c4c(sc3ncn2n1)CCCC4 returned AMA1 RON2 block 11.8%, Pf growth 96h 10.4µM* and SARS PLpro yeast -5.4%.
`c1ccc(C2=Nn3c(Cn4nnc5ccccc54)nnc3SC2)cc1` gave AMA1 RON2 block -15.4%, Pf growth 96h -15.7%, Pf growth 48h -17.7% and SARS PLpro yeast 0.1%.
For NNC(=O)CCn1c2ccccc2c2ccccc21 the results were AMA1 RON2 block 36.0%, Pf growth 96h inconclusive, Pf growth 48h 13.9% and SARS PLpro yeast -0.2%.
`CCC(COC(=O)c1cc(OC)c(OC)c(OC)c1)(c1ccccc1)N(C)C` (stereo not given) gave AMA1 RON2 block -26.5%, Pf growth 96h inconclusive, Pf growth 48h 14.7µM* and SARS PLpro yeast -9.7%.
COc1ccc2c(c1)C1=NN(/C(C)=C/C(C)=O)C(c3ccc(F)cc3)C1CC2 (stereo not given) was read as AMA1 RON2 block 36.9%, Pf growth 96h 34.2%, Pf growth 48h 0.0% and SARS PLpro yeast -0.4%.
Screening c1ccc2oc(N3CCNCC3)nc2c1 returned AMA1 RON2 block -11.7%, Pf growth 96h -26.2% and SARS PLpro yeast -1.4%.
CN1c2ccccc2C2(C)CCCC3=Cc4cccc([N+](=O)[O-])c4OC312 (stereo not given) was read as AMA1 RON2 block -14.4%, Pf growth 96h inconclusive, Pf growth 48h inconclusive and SARS PLpro yeast 1.6%.
`CC1CCN(CCCNc2cc(NCCO)c([N+](=O)[O-])c3nonc23)CC1` gave AMA1 RON2 block -0.9%, Pf growth 96h -10.0%, Pf growth 48h 2.5%[0.00184 µM] and SARS PLpro yeast 0.7%.
For O=C1N/C(=N\S(=O)(=O)c2ccccc2)S/C1=C\c1cc([N+](=O)[O-])ccc1O the results were AMA1 RON2 block -1.2%, Pf growth 96h -0.1%, Pf growth 48h 17.0% and SARS PLpro yeast 17.2%.
Screening Cc1ccc(NC(=S)NCc2ccc(Cl)cc2)c(OC(F)F)c1 returned AMA1 RON2 block 48.3%, Pf growth 96h 4.15µM*, Pf growth 48h inconclusive and SARS PLpro yeast -8.3%.
Screening CCCCCCCCCCCCOCCOCCOCCOCCOCCOCCOCCOCCOCCO returned Pf growth 96h 10.7µM* and Pf growth 48h inconclusive.
`Cc1ccc(C2=NCCn3c2c2ccc([N+](=O)[O-])cc2[n+]3[O-])cc1` gave AMA1 RON2 block 9.9%, Pf growth 96h inconclusive, Pf growth 48h inconclusive and SARS PLpro yeast -0.8%.
Screening O=C(COC(=O)c1cc(S(=O)(=O)N2CCOCC2)ccc1F)NCCc1ccc(F)cc1 returned AMA1 RON2 block 27.5% and SARS PLpro yeast 3.0%.
COc1ccc(OC)c(NS(=O)(=O)c2ccc(Cl)nc2)c1 was read as AMA1 RON2 block 0.7%, Pf growth 96h -11.9%, Pf growth 48h -7.2% and SARS PLpro yeast -0.7%.
`O=C(N/N=C/C(Br)=C/c1ccccc1)c1cccnc1` gave AMA1 RON2 block -3.9%, Pf growth 96h 10.4µM*, Pf growth 48h 10.4µM* and SARS PLpro yeast -5.6%.
`O=C(COc1ccc(Cl)cc1)N1CCN(S(=O)(=O)c2cc(F)ccc2F)CC1` gave AMA1 RON2 block 11.3%.
Screening COc1ccccc1C1CN(c2ccccc2)N=C1c1cccs1 (stereo not given) returned AMA1 RON2 block 157.0%, Pf growth 96h -100.6% and SARS PLpro yeast -13.7%.
For COc1ccc(-c2cc(=O)c3ccccc3o2)cc1 the results were AMA1 RON2 block -11.5%, Pf growth 96h inconclusive, Pf growth 48h 89.1% and SARS PLpro yeast -2.4%.
CC(C)n1nnnc1SCC(=O)NCc1ccc2c(c1)OCO2 was read as AMA1 RON2 block -14.5%, Pf growth 96h inconclusive, Pf growth 48h 3.6% and SARS PLpro yeast 3.4%.
For COc1cc(/C=C2\CC(C(C)(C)C)C/C(=C\c3cc(OC)c(OC)c(OC)c3)C2=O)cc(OC)c1OC (stereo not given) the results were AMA1 RON2 block inconclusive, Pf growth 96h inconclusive, Pf growth 48h inconclusive and SARS PLpro yeast -0.1%.
